Out of some 58,000 compounds screened, about 100 (0.17%) were called active. This is one part of a sample in which actives are shown more often than they occur. No stated cut-off is given here; in the data, active means inhibition above about 45%; inactive means the rest. Where a SMILES comes first, the peptide text is derived from it. The star is where a group is joined. Bz = O=C(c1ccccc1)*

For orientation: inhibition means the relative decrease from the control value, in per cent.

For this experiment, the target named is Procathepsin L (Homo sapiens) (UniProt P07711). Description: blockers of CTSL protease activity – biochemical (AID 460).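 Further: 0% = enzyme with no compound and 100% = no enzyme blank.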 The following applies: purified cathepsin L, fluorogenic substrate, fluorescence; stronger effect = higher value;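 tested at 10 µM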.
Procathepsin L (Homo sapiens), sequence (P07711 114-288 limits assumed): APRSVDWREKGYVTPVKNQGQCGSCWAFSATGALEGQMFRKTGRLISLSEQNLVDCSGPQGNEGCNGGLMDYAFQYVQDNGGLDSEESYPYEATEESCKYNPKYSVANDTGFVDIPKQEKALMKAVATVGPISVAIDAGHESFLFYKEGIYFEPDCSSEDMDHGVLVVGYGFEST
Procathepsin L (Homo sapiens), sequence (P07711 292-333 limits assumed): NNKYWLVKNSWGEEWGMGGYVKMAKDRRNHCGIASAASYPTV
On to `CC(=O)Oc1ccc2c(C)c(CC(C)O)c(=O)oc2c1` (stereo not given), for which the inhibition was -70.3% (inactive).
In the case of `COC(=O)c1cc(S(=O)(=O)NC2CCN(Cc3ccccc3)CC2)cn1C` it was -7.14% (inactive).
In the case of `CC1CCc2c(sc3c2C2=NS(=O)(=O)CCN2C=N3)C1` (stereo not given) it was 0.12% (inactive); in that of `CCC1CCCCN1CCNS(=O)(=O)c1ccc2c(c1)CCN2C(C)=O` (stereo not given), 12.7% (inactive).
In the case of `CN(C(=O)COc1ccccc1)c1nnc(-c2ccncc2)s1` it was -26.7% (inactive); in that of `CCCC(=O)C1=C(N(C)c2ccccc2)CC(C)(C)C(C(=O)OC)C1=O` (stereo not given), -1.31% (inactive); in that of `N#CC(C(=O)c1ccc(S(=O)(=O)N2CCCCCC2)cc1)c1nc2ccccc2[nH]1` (stereo not given), -6.58% (inactive).
As to `CCOC(=O)c1ccc(COC(=O)c2cc(=O)[nH]c3ccccc23)o1`, the inhibition was 2.07% (inactive).
As for `COc1ccc2[nH]c(=O)c(CN(CC3CCCO3)C(=O)Nc3ccccc3)cc2c1` (stereo not given), the inhibition was -6.3% (inactive).
In the case of `O=C(NCC1CCCO1)C(C(=O)c1ccccc1)n1cc(Cl)ccc1=O` (stereo not given), the inhibition was -10.2% (inactive).
Under `CC12COC3(C(=O)Nc4ccc(Cl)cn4)CC1CCC32C` (stereo not given) stands 11.5% (inactive); under `CC(=O)Oc1cc2c(C(=O)NCCN3CCOCC3)c(C)oc2c2ccccc12`, -9.79% (inactive); under `Cc1cccc(OCc2nnc(SCc3nc4cc(C(F)(F)F)ccc4c(=O)[nH]3)o2)c1`, -0.3% (inactive).
In the case of `O=C(NC(Cc1ccccc1)C(=O)N1CCCC1C(=O)O)c1ccccc1` (stereo not drawn) (Bz-Phe-Pro-OH; configuration not given here) it was 17.6% (inactive); in that of `Cc1ccc(C)c(N(CC(=O)NCc2ccco2)C(=O)CCC(=O)Nc2ccccn2)c1`, -0.88% (inactive); in that of `N#CNC1=NCN(CCc2ccccc2)CN1`, 17.9% (inactive).
In the case of `CCOC(=O)CCc1c(C)c2ccc(OCc3nn[nH]n3)c(C)c2oc1=O` it was -20.7% (inactive); in that of `CC(=O)N1CC2(C)CN(C(C)=O)CC(C)(C1)C2=O`, -7.32% (inactive); in that of `Cc1nc2ccc(NC(=O)N3CCC(c4ccccc4)C3)cc2nc1C` (stereo not given), -130% (inactive).
As for `C=CCN1C(=O)C(O)(CC(=O)c2ccc(Cl)cc2)c2ccccc21` (stereo not given), the inhibition was 0.03% (inactive).
`CCC(=O)Nc1ccc(C(=O)CSc2nnc(CNc3ccc(Cl)cc3)o2)cc1OC`: the inhibition is 9.8% (inactive).
With `CC1=NC2(CCCc3c2no[n+]3[O-])N(O)C1(C)C` (stereo not given), the inhibition was 1.32% (inactive).
As for `O=C(CS(=O)(=O)c1cn(Cc2cccc(F)c2)c2ccccc12)N1CCCCC1`, the inhibition is 17.3% (inactive).
In the case of `CC1(C)Oc2ccc3ccc(=O)oc3c2/C(=C/NCCO)C1=O` it was 14.3% (inactive).
Under `CCOc1ccccc1C1NC(=O)NC(C)=C1C(=O)OCc1ccco1` (stereo not given) stands 16.9% (inactive); under `CCCCCCC(=O)N(O)C1CC(=O)N(c2ccccc2)C1=O` (stereo not given), -5.53% (inactive).
In the case of `CSCCC(NS(=O)(=O)/C=C/c1ccccc1)C(=O)N1CCC(C)CC1` (stereo not given) it was 7.86% (inactive); in that of `C=CCOc1nc2c(c(=O)n(C)c(=O)n2C)n1Cc1ccc(Cl)cc1Cl`, 31.1% (inactive); in that of `CC(C)Cc1nc(N2CCOCC2)c(C#N)c2c1CCC2`, -1.22% (inactive).
For the molecule `NC(=O)c1ccsc1NC(=O)c1ccco1`, the inhibition was 3.89% (inactive).
For the molecule `COc1ccc(CCNc2ncnc3nc[nH]c23)cc1OC`, the inhibition is -2.05% (inactive).
For the molecule `O=C(NC1CCCC1)c1ccc(Br)s1`, the inhibition was -2.98% (inactive).
For `CN(CCCC(=O)Nc1nccs1)S(=O)(=O)c1ccc(Cl)cc1`, the inhibition was -4.71% (inactive).
In the case of `Cc1ccc(C2(c3ccc(C)cc3)NC(=O)N(Cc3c(C)noc3C)C2=O)cc1` it was 13.3% (inactive); in that of `CN1c2ccccc2-c2nc3ccccc3n2C1c1ccco1` (stereo not given), -450% (inactive); in that of `Cc1cc(C(F)(F)F)nn1-c1nc(-c2ccco2)cc(C(F)(F)F)n1`, 1.46% (inactive).
In the case of `c1ccc2c(c1)OCC(CNc1ncnc3nc[nH]c13)O2` (stereo not given) it was 81.5% (active); in that of `Cc1cc2cc(CNC(=O)c3ccc(S(=O)(=O)N4CCOCC4)cc3)ccc2[nH]1`, 4.06% (inactive); in that of `CC(C)(C)c1cc(CN2CCN(CCC#N)CC2)cc(C(C)(C)C)c1O`, 4.94% (inactive).
Under `COc1ccc2occ(C(=O)c3ccc(N=C(C)N(C)C)cc3)c2c1` stands 1.28% (inactive); under `NS(=O)(=O)c1ccc(CCNC(=O)Nc2ccc(Cl)cc2)cc1`, 0.5% (inactive); under `Fc1ccccc1OCCCCn1cncn1`, -6.79% (inactive).
Turning to `COc1ccc(-c2nc(CS(=O)CC(=O)NCc3ccccn3)c(C)o2)cc1` (stereo not given), the inhibition is 32.3% (inactive).
Under `CCN(Cc1ccccc1)C(=O)CSc1nc(C)cc2c1C(=O)OC2` stands 5.38% (inactive).
Under `CCCN1CCN(CCCNC(=O)CN2C(=O)COc3ccccc32)CC1` stands -8% (inactive); under `Cc1cnc(C(=O)OCC(=O)Nc2ccc(Cl)cc2Cl)cn1`, -0.6% (inactive).
`CCCc1cc(=O)[nH]c(SCC(=O)OCc2ccccc2)n1`: the inhibition is -7.39% (inactive).
With `OC(COc1cccc2ccccc12)CN1CCN(c2ccccn2)CC1` (stereo not given), the inhibition was 7.74% (inactive).
For the molecule `COc1ccc(CCNC(=O)CSc2nnc(CNC(=O)c3cccs3)o2)cc1OC`, the inhibition was 3.37% (inactive).
With `Cc1noc(C)c1C(=O)NC(C)c1ccc2c(c1)OCO2` (stereo not given), the inhibition is 19.1% (inactive).
For `COc1ccc(OC)c2c(N)c(C#N)c(C(F)(F)C(F)(F)F)nc12`, the inhibition was -8.11% (inactive).
Consider `O=C(CCCC(=O)N(CC(=O)NC1CCCC1)Cc1ccccc1Cl)Nc1ccccn1`, for which the inhibition is 9.21% (inactive).
Under `CCCn1c(=NC(C)=O)c(C(=O)OCC)cc2c(=O)n3ccccc3nc21` stands -149% (inactive); under `Cc1cccc(N(CC(O)CN(C)C)S(=O)(=O)c2ccccc2)c1` (stereo not given), -0.65% (inactive); under `O=C(NCCCNC(=O)NC1CCCCC1)NC1CCCCC1`, 4.27% (inactive).
Under `CCC(C)n1[nH]c(=O)c2c(C)cc(C)nc21` (stereo not given) stands 12.4% (inactive); under `CCS(=O)(=O)N1CCN(C(=O)c2cccs2)CC1`, 3.99% (inactive); under `C=CCn1c(COc2ccccc2F)nnc1SCC(=O)N1CC(=O)Nc2ccccc21`, 2.58% (inactive).
Turning to `Clc1ccccc1CSc1nnc(-c2ccco2)c(-c2ccco2)n1`, the inhibition is 49.7% (active).
In the case of `Cc1cc(Cl)c(S(=O)(=O)NCCC(=O)O)cc1OCC(N)=O` it was 4.48% (inactive); in that of `CCOc1cc(C)c(Cl)cc1S(=O)(=O)n1nnc2ccccc21`, 3.04% (inactive); in that of `COCCNC(=O)C(C#N)c1nc2ccccc2nc1N1CCN(Cc2ccc3c(c2)OCO3)CC1` (stereo not given), -9.53% (inactive).
For the molecule `CCOC(=O)C1=C(C)NC(=O)N(C(C)=O)C1c1ccc(Cl)cc1` (stereo not given), the inhibition was 12.8% (inactive).
Under `O=c1cccc(-c2ccc(Br)cc2)o1` stands 11.7% (inactive); under `Cc1cc(C)c(C(=O)CN2C(=O)CCC2=O)cc1C`, 5.02% (inactive).
Under `COc1ccc(-c2nnc(SC(C)C#N)o2)cc1` (stereo not given) stands 9.86% (inactive); under `CCc1nnc(NC(=O)CCC(=O)O)s1`, 3.51% (inactive).
For `CC1(C)CC(=O)C(C=NCc2cccnc2)=C(O)C1`, the inhibition is 3% (inactive).
Under `COc1ccccc1CNC(=O)C1CCN(S(C)(=O)=O)CC1` stands 2.28% (inactive); under `Cn1c(=O)n(CCc2ccccc2)c(=O)c2c1nc1n2CCCN1c1ccccc1`, 0.95% (inactive).
Regarding `COc1ccc(NC2CC(=O)N(C)C2=O)cc1` (stereo not given), the inhibition was 4.64% (inactive).
Under `Cc1cc(OCCN2CCCC2)ccc1C(C)C` stands 3.61% (inactive); under `COc1ccc(-c2ccnc(SCC(=O)N3CCOCC3)n2)cc1`, 11.9% (inactive).
Under `COc1ccc(Cn2cccc(NC(=O)Nc3ccc(C#N)cc3)c2=O)cc1` stands -10.3% (inactive).
Under `C[C@H](NC(=O)OC(C)(C)C)c1nnc(SCC(N)=O)o1` stands 9.7% (inactive); under `CC(C)NS(=O)(=O)c1ccc(OCC(=O)Nc2ccc3c(c2)OCCO3)cc1`, 16.4% (inactive).
As to `CCN(CC)S(=O)(=O)c1cccc(C(=O)Nc2ccccc2)c1`, the inhibition is -8.69% (inactive).
Under `COC(=O)c1cc(OC)c(OC)cc1NC(=O)C1CCCO1` (stereo not given) stands 17.4% (inactive); under `Cc1nnc(NC(=O)CSc2nccn2-c2cccc(C)c2C)s1`, 3.56% (inactive).
With `COC(=O)C1=C(C)N(C)C(C)=C(C(=O)OC)C1c1cccc(Br)c1`, the inhibition was 10.9% (inactive).
Under `CC(NC(=O)Nc1ccccc1)c1ccccc1` (stereo not given) stands 1.63% (inactive); under `CC1CCN(Cc2nc3c(c(=O)n(C)c(=O)n3C)n2Cc2cccc3ccccc23)CC1`, 0.14% (inactive).
As for `O=C(CCN1C(=O)C2C3C=CC(C3)C2C1=O)Nc1ccccc1F` (stereo not given), the inhibition is -4.07% (inactive).
Take `Cc1ccc(-c2nnn(CC(=O)N(CCO)C(C(=O)NC(C)(C)C)c3ccncc3)n2)cc1` (stereo not given): the inhibition was -1.4% (inactive).
In the case of `Cc1ccc(N2C(=O)CC(NCc3ccc4c(c3)OCO4)C2=O)cc1Cl` (stereo not given) it was -2.37% (inactive); in that of `COc1ccc(OC)c(S(=O)(=O)N(C)CC(=O)N2CCN(c3ccccc3)CC2)c1`, -0.18% (inactive); in that of `COc1cccc(N2C(=O)C3CCCN3C2c2ccc(F)cc2)c1` (stereo not given), -5.29% (inactive).
Under `C=CCc1cccc2cc(C(=O)OCC)c(=O)oc12` stands 5.84% (inactive).
Turning to `CCOC(=O)c1c(C)nc(-c2ccccc2)nc1NC(=O)C(C)C`, the inhibition is 22.7% (inactive).
Under `O=C(CN1C(=O)CCC1=O)Nc1ccc(S(=O)(=O)N2CCOCC2)cc1` stands 5.22% (inactive); under `C=CCn1c(=N)n(CC(O)COc2ccc(OC)cc2)c2ccccc21` (stereo not given), 0.78% (inactive); under `Cc1ccc(C2CC(c3cccc(Br)c3)n3nc(N)nc3N2)cc1` (stereo not given), 19.9% (inactive).
On to `CN1CCN(S(=O)(=O)c2ccc3[nH]cc(C(=O)O)c(=O)c3c2)CC1`, for which the inhibition was -3.14% (inactive).
In the case of `Cn1c(=O)c(C(=O)Nc2ncccn2)c(O)c2ccccc21` it was -15.3% (inactive).
Turning to `CC(C)CCNC(=O)CN(C(=O)Cn1nnc(-c2ccc(F)cc2)n1)C1CCCC1`, the inhibition was 12.4% (inactive).
In the case of `COc1ccc(C2CC(c3ccc(C)cc3)Nc3nc(N)nn32)cc1` (stereo not given) it was -0.09% (inactive).
As to `OC1CN=C2Sc3ccccc3N2C1` (stereo not given), the inhibition was -0.84% (inactive).
Under `c1ccc2[nH]c(-c3nc4ccccc4[nH]3)nc2c1` stands 3.52% (inactive).
In the case of `CN(Cc1ccccc1)Cc1ccccc1F` it was 6.62% (inactive).
In the case of `CC(C)c1ccc(OCC(O)Cn2cnc3ccccc32)cc1` (stereo not given) it was -5.57% (inactive); in that of `COc1ccc2c(c1OC)C(=O)N(c1ncn[nH]1)C2`, 2.08% (inactive); in that of `Cc1nc(-c2ccc(NC(=O)c3cccs3)cc2)cs1`, 6.73% (inactive).
As to `CCCC(=O)N1c2ccccc2NC2=C(C(=O)CCC2)C1c1ccc(F)cc1` (stereo not given), the inhibition is 3.55% (inactive).
As for `c1ccc2cc(OCCN3CCCC3)ccc2c1`, the inhibition is 17.4% (inactive).
Under `C[N+](C)(C)CCNC(=O)c1c(O)c2c([nH]c1=O)CCCC2` stands 8.42% (inactive).
